# In the library only some 4.7% were active in any assay of this set; here they are far more common.
# tim10-1 inh: growth inhibitors of tim10-1 mutant yeast | inhibition, % at 20 µM | S. cerevisiae tim10-1 ts strain growth, BacTiter-Glo, 24 h | hit rate 2.2% among 330,000;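 active = inhibition of at least 40%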;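 also: mutant grown at 25 °C; 0% = DMSO wells with yeast and 100% = wells holding no yeast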
# tim23-1 inh: growth inhibitors of tim23-1 mutant yeast | hit rate 1.3% among 330,000 | S. cerevisiae tim23-1 growth, BacTiter-Glo luminescence, 24 h | inhibition, % at 20 µM;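 active = growth inhibition of the mutant yeast at or above 50%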;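 also: temperature-sensitive mutant grown at 25 °C; plate controls were DMSO-treated mutant yeast for no effect and medium wells lacking yeast for full effect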
# PfHsp90 yeast 2: reduces growth (ATP signal) of yeast expressing P. falciparum Hsp90; S. cerevisiae expressing PfHsp90, BacTiter-Glo ATP, 48 h; yeast lacking PDR1 and PDR3 efflux regulators; inhibition, % at 9.4 µM; hit rate 0.32% among 310,000; AID 504621;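 active = every replicate shows inhibition above about 80%, whatever the replicate mean, limit read from the data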;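 also: 0% = DMSO neutral controls and 100% = 20 µM radicicol positive controls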
# SKKanGAS inh: SKKanGAS growth inhibition | hit rate 1.3% among 300,000 | inhibition, % at 7.5 µM | AID 1662 | S. pyogenes SKKanGAS, kanamycin growth, BacTiter-Glo, 6 h;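 active = mean replicate score, as percent of positive control median, at least 50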;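 also: strain carries kanamycin resistance gene driven by streptokinase promoter and grows in 40 µg/ml kanamycin; loss of luminescence reflects streptokinase promoter inhibition or plain growth inhibition; 0% = median of DMSO wells and 100% = positive control at its reference dose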
# ATG4B inhibitor: inhibitors of human ATG4B cysteine protease; ATG4B cleavage of LC3-PLA2, NBD-HPC fluorescence, 1 h; inhibition, % at 8.33 µM; hit rate 0.51% among 340,000; Q9Y4P1; in the data active = inhibition above about 40%
# Target sequence (Q9Y4P1 whole entry, looked up): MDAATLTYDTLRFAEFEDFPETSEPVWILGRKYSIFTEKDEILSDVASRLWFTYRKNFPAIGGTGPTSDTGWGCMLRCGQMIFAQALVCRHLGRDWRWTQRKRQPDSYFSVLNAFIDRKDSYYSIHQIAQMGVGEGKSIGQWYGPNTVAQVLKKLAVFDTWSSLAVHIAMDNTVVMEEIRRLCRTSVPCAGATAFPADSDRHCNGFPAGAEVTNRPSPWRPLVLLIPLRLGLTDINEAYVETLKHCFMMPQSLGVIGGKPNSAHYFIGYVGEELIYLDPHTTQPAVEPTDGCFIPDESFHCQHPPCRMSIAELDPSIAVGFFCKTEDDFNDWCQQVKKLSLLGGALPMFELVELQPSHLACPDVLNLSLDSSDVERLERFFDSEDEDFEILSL
# TIM10 inh: inhibits growth of TIM10 yeast strain; S. cerevisiae TIM10 strain growth, BacTiter-Glo luminescence, 24 h; inhibition, % at 10 µM; hit rate 1.4% among 330,000; AID 463195;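 active = inhibition of 40% or more at the single tested concentration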;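 also: wild-type TIM10 isogenic control strain grown at permissive 25 °C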
# tim23-1 conf: tim23-1 yeast growth inhibition, confirmed | shares compounds with tim23-1 inh | S. cerevisiae tim23-1 growth, BacTiter-Glo luminescence, 24 h | inhibition, % at 20 µM | hit rate 83% among 4,400;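 active = inhibition above about 39% in either of two replicate wells at 20 µM, limit read from the data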;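 also: temperature-sensitive tim23-1 mutant grown at 25 °C; 0% = DMSO wells with yeast and 100% = medium wells without yeast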
# * hit, by the source's call; ? = inconclusive; nt = no result shown.
SMILES,tim10-1 inh,tim23-1 inh,PfHsp90 yeast 2,SKKanGAS inh,ATG4B inhibitor,TIM10 inh,tim23-1 conf
O=c1c2ccccc2nnn1CSc1nnnn1-c1ccc(O)cc1,-6,9,24,-7,3,15,nt
CN(C)c1cccc(C(=O)Nc2nc3ccccc3[nH]2)c1,-9,-11,-11,9,-2,15,nt
CC(C)n1c(NCc2ccccc2O)nc2ccccc21,11,14,-3,5,-1,-3,nt
O=C1C=C(c2cccc(Cl)c2O)C[C@@H](c2ccc(Cl)cc2)C1,16,57*,-3,nt,1,3,40*
O=C1c2cccc3c(Cl)ccc(c23)C(=O)N1O,23,61*,-6,-1,4,10,69*
CC(Cc1ccccc1)NC(=O)c1cc2ccccc2o1 (stereo unspecified),-24,51*,-9,3,-14,23,53*
O=C(Nc1ccccc1)N1N=CCC1c1ccccc1 (stereo unspecified),23,15,-11,-3,-7,-2,nt
Nc1ncnc2c1ncn2[C@@H]1O[C@H](CO)C[C@H]1O,26,60*,9,-9,-2,-6,65*
CC(=O)Nc1ccc(NC(=O)CCCCCN2C(=O)c3ccccc3C2=O)cc1,3,-2,-2,2,-9,6,nt
N#Cc1cnc(SCC(=O)N2CCCCC2)nc1N,nt,nt,-2,-1,1,nt,nt
CCc1ccc(/C=C2/C(=O)N(c3ccccc3)C(=S)N2CC(=O)OC)s1,27,42,13,-1,-13,12,nt
O=C(Cn1c(-c2ccccc2)noc1=O)Nc1ccc(N2CCCCCC2)cc1,39,51*,0,8,-5,29,42*
COc1ccc2c(c1)C(c1cccs1)=NNC(c1ccncc1)=N2,-13,28,9,-1,-15,14,nt
O=C(NN1C(=O)c2cc(Br)ccc2NC1c1cc(Br)cc(Br)c1O)c1ccncc1 (stereo unspecified),32,68*,-7,59*,10,33,74*
COC(=O)c1ccc(-c2ccc(C(c3c(C)[nH][nH]c3=O)c3c(C)[nH][nH]c3=O)o2)cc1,0,57*,7,-1,12,-6,37*
Cc1nc(Nc2ccc3c(c2)OCCO3)c2c(C)c(C)sc2n1,10,55*,-22,21,28,24,49*
Cc1nc(SCc2nc3cc(Cl)c(F)cc3[nH]2)c2oc3ccccc3c2n1,33,56*,-11,nt,7,35,50*
N#CCCN(C(=O)COC(=O)c1cccc(S(=O)(=O)N2CCCC2)c1)c1ccc(F)cc1,-9,-4,27,-6,-11,11,nt
Cc1ccc(S(=O)(=O)n2ccc(OC(=O)c3cccs3)n2)cc1,39,58*,8,2,3,32,57*
COc1ccc(Cl)cc1NC(=O)CSc1nnc(COc2ccccc2)n1N,18,-3,-13,-4,4,-1,nt
CC(=O)Nc1ccc(S(=O)(=O)NCCS(=O)(=O)N2CCN(c3ccccc3)CC2)cc1,17,4,-5,?,-10,9,nt
COc1ccccc1NC(=O)c1ccc(S(=O)(=O)N2CCC(C)CC2)cc1,9,28,-3,14,-6,-2,nt
COCC(=O)N/N=C\c1ccccc1OC/C=C/c1ccccc1,25,51*,-28,-2,-14,19,39*
COc1ccc(C(=O)NCC(=O)N2CCC(C)CC2)cc1OC,14,6,-9,2,-8,6,nt
Cn1c(C=O)c(-c2ccc3c(c2)OCCO3)c2ccccc21,27,53*,-47,nt,4,27,53*
COc1cc(/C=N/NC(=O)c2cccnc2)ccc1OS(=O)(=O)c1ccc(F)cc1,15,4,1,-2,-8,10,nt
C/C(CCc1oc2c(Br)cc(Br)cc2c1-c1ccc(C)o1)=N\O,32,58*,-20,7,12,36,29

# High-throughput results as filed in PubChem.
